PubChem BioAssay AID652245 (The Scripps Research Institute Molecular Screening Center, 2013)
Among all 1,600 compounds or so, about 920 (58%) were called active.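 Rule for the calls: active = inhibition above the primary screen's cutoff, the mean inhibition of all screened compounds plus 3 SD (cut at about 13% in these data); inactive = the rest.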 So high a share suggests a set chosen from earlier hits. The list is a sample of the results.

Target: Galanin receptor type 3 (Homo sapiens) (UniProt O60755)
Assay: GalR3 antagonist hit confirmation, cell-based, fluorescence, triplicate (AID 652245);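 note: 0% = forskolin plus galanin and 100% = forskolin alone with DMSO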
Conditions: HEK293 GalR3 CNG cAMP biosensor, membrane potential fluorescence; at 3 µM; active compounds read high; challenged with forskolin and galanin at EC90; galR3 fused to GalR1 carboxy tail

Sequence of Galanin receptor type 3 (Homo sapiens) (O60755 1-299 limits assumed): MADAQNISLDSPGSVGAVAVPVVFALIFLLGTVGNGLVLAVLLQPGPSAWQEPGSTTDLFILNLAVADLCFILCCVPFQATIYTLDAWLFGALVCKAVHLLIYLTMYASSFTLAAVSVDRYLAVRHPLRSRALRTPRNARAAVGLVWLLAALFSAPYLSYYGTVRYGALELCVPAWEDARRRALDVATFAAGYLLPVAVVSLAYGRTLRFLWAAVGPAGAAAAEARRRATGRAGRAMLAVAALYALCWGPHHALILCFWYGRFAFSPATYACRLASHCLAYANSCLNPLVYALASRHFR

Structure (SMILES)	inhibition
CSc1nc(N(C)NC(=O)c2cccc(C)c2)c2ccccc2n1	6% (inactive)
Cn1nccc1C(=O)NC1CCCc2c1cnn2-c1ccc(F)cc1F (configuration not stated)	114% (active)
CCOc1cc(C(=O)N2CCc3cc(OC)c(OC)cc3C2)ccc1OC(F)F	6.34% (inactive)
CC1(C)CC(N2CCN(C(c3ccccc3)c3ccccc3)CC2)=CC(=[N+]2CCCCC2)C1	45% (active)
CCCn1nc(C(=O)NNC(=O)CSCC(=O)Nc2cc(C)on2)c2ccccc2c1=O	3.6% (inactive)
Cn1c(CN2CCOCC2)nc2cc(NC(=O)c3ccc(Cl)cc3)ccc21	85.6% (active)
Nc1nc(NCC(=O)O)nc(N2CCCCCC2)c1[N+](=O)[O-]	8.6% (inactive)
Cc1ccc(S(=O)(=O)N2CCN(C(=O)COC(=O)c3c(C)cc(C)cc3C)CC2)c(C)c1	3.27% (inactive)
C#Cc1ccc(NC(=O)C2(C)CCN2C(=O)Cc2ccc(-c3ccccc3)cc2)cc1 (configuration not stated)	90.1% (active)
CC(=O)N1CCCc2cc(S(=O)(=O)N3CCCC(C(=O)N4CCN(c5cccc(Cl)c5)CC4)C3)ccc21 (configuration not stated)	92.5% (active)
COc1ccc(CCNc2nc3ccc(C)cc3n3cnnc23)cc1OC	12.1% (inactive)
CCN1/C(=C\c2ccc3ccccc3[n+]2CC)Sc2cc(C)ccc21	55.5% (active)
CCCOc1ccc(Cc2c(Cl)nc(SC)nc2NC)cc1	94.2% (active)
COC(=O)c1cccc([N+](=O)[O-])c1CS(=O)(=O)c1ccc(C)cc1	4.93% (inactive)
COc1cc(NC(=O)c2cc([N+](=O)[O-])ccc2Br)ccc1NC(=O)c1ccco1	27.5% (active)
COc1ccc(N(C(=O)CNC(=O)c2ccco2)C(C(=O)NCC2CCCO2)c2ccccc2)cc1Cl (configuration not stated)	0.26% (inactive)
COc1cc(Cl)c(C)cc1NC(=O)[C@@H]1CCCN1C(=O)c1cccs1	17.8% (active)
COc1ccc(NS(=O)(=O)c2ccc(NC(=O)c3ccc(N(C)S(C)(=O)=O)cc3)cc2)cc1	106% (active)
O=C(CC1C(=O)NCCN1CC(c1ccccc1)c1ccccc1)NCCc1cn[nH]c1 (configuration not stated)	-1.25% (inactive)
NC(=O)c1ccc(NC(=O)COC(=O)C(Cc2ccccc2)NC(=O)c2ccccc2)cc1 (configuration not stated)	22.3% (active)
CN(Cc1cccnc1)C(=O)c1cc(COc2ccc3ncccc3c2)on1	103% (active)
CC(C)[C@@H](C(=O)OCC(=O)c1ccc2c(c1)NC(=O)CO2)N1C(=O)c2ccccc2C1=O	8.91% (inactive)
CC(CCc1ccccc1)NCC(O)c1cccc([N+](=O)[O-])c1 (configuration not stated)	22.3% (active)

Structure (SMILES)	inhibition
C=CCC1(CC=C)CCCN1C(=O)c1cc(COc2ccc(-n3cncn3)cc2)on1	104% (active)
CCOc1ccc(C(C)=O)cc1COC(=O)c1cnc(Cl)c(Cl)c1	15.3% (active)
CCc1ccc(-c2nc(SCC(=O)NC3CCCC3)n[nH]2)cc1	3.25% (inactive)
Nc1nonc1-n1nnc(C(=O)N/N=C/c2cc(Br)ccc2O)c1CSC1=NCCS1	63.2% (active)
O=C(Nc1ccc(CSc2ccccc2)cc1)c1ccc(CN2CCOCC2)cc1	113% (active)
COc1cc(C(=O)Nn2c(O)c(C3=c4ccccc4=NC3=O)sc2=S)ccc1O	5.9% (inactive)
CCOC(=O)c1cc2n(c1C)-c1ccccc1C2=O	3.19% (inactive)
c1coc(CNc2ncnc3ccccc23)c1	28.1% (active)
CCn1c(-c2cc(OC)ccc2OC)csc1=Nc1c(C)n(C)n(-c2ccccc2)c1=O	2.25% (inactive)
CC(=O)OC(C)C[N+](C)(C)C (configuration not stated)	78% (active)
COCCNC(=O)/C(C#N)=C/c1cccc(OCc2ccccc2)c1	-3.13% (inactive)
CNC(=O)NC(=O)CSc1nnc(-c2ccc(F)cc2)n1CC1CCCO1 (configuration not stated)	22% (active)
COCCN1Cc2cccc(C(=O)Nc3ccccc3OC)c2C1=O	32.4% (active)
CCN(CC(=O)NCc1ccc(Cl)cc1)C(=O)CSc1ccccc1	56.2% (active)
O=C(Nc1ccccc1Cl)/C(Cl)=C(\Cl)S(=O)c1ccccc1 (configuration not stated)	21.5% (active)
Cc1nc2ccccc2cc1OCc1ccc(F)cc1	83.8% (active)
COc1ccc(-c2[nH]nc3c2C(c2ccncc2)C(C#N)=C(N)O3)cc1 (configuration not stated)	7.93% (inactive)
Nc1ncnc2c1ncn2C1OC(CO)CC1O (configuration not stated)	49.1% (active)
COc1ccc(OC)c(NC(=O)CSc2nc(N)c(-c3ccccc3)c(=O)[nH]2)c1	38% (active)
CCOc1ccc(Br)cc1CSC(=N)N	56.7% (active)
O=C(/C=C/c1c(F)cccc1Cl)Nc1nn[nH]n1	5.44% (inactive)
COC(=O)c1ccc(/C=N/N2C(C)CCCC2C)cc1 (configuration not stated)	14.9% (active)
Cn1cnc([N+](=O)[O-])c1Nc1ccccc1O	10.2% (inactive)

Structure (SMILES)	inhibition
O=C(CC(O)(C(F)(F)F)C(F)(F)F)Nc1ccc(Cl)c(Cl)c1	81.5% (active)
C[C@@]12C(=O)N(c3cccc(Br)c3)C(=O)N1[C@H](c1ccc(Cl)cc1)[C@@H]1C(=O)N(C3CCCCC3)C(=O)[C@@H]12	-8.96% (inactive)
COc1ccc(C2CC(=O)Nc3sc(=N)c4c(N)c(C#N)c(N)nc4c32)cc1OC (configuration not stated)	69.2% (active)
CCOC(=O)c1c(NC(=O)CSc2nccc(=O)[nH]2)sc(C)c1C	-4.89% (inactive)
CSc1nccc(NC(=O)c2ccc(C(C)(C)C)cc2)n1	104% (active)
Cc1c(C=O)c2ccccc2n1CC(=O)O	-2.92% (inactive)
CCCCNC(=O)c1ccccc1NC(=O)C1=C(C)OCCS1	1.8% (inactive)
Cn1c(N)c(C(=O)COC(=O)c2cnc(Cl)c(Cl)c2)c(=O)n(C)c1=O	15.8% (active)
CC(=O)c1c(C)[nH]c(C(=O)COC(=O)c2cccc(S(=O)(=O)N(C)c3ccccc3)c2)c1C	82.3% (active)
CSc1nc(N)c(C#N)c(-c2ccccc2Cl)c1C#N	84.8% (active)
COc1ccc(C2Nc3ccccc3C(=O)N2c2ccc(Cl)cc2)cc1Cn1cc([N+](=O)[O-])cn1 (configuration not stated)	36.9% (active)
COc1ccc(-c2csc(-c3cccs3)n2)cc1OC	-4.97% (inactive)
CCNC(=S)Nc1ccc(OC(F)(F)F)cc1	18.3% (active)
O=C(NC(Nc1nc2ccc([N+](=O)[O-])cc2s1)(C(F)(F)F)C(F)(F)F)c1ccccc1	43% (active)
COc1ccc(C(=O)COC(=O)COc2ccc(C)c(C)c2)cc1	-0.4% (inactive)
Cc1ccc(F)cc1NC(=O)Cc1nn(C)c(=O)c2ccccc12	5.03% (inactive)
Cc1c(Cl)cccc1NC(=O)CSc1ccc(-c2cccnc2)nn1	-1.99% (inactive)
c1ccc(Cc2ccc(OCCn3ccnc3)cc2)cc1	35.9% (active)
CC(C)(CNC(=O)c1ccc(Cl)c(S(=O)(=O)N2CCc3ccccc3C2)c1)N1CCOCC1	111% (active)
OC[C@@H]1CN(Cc2ccc(-c3ccccc3)cc2)C[C@H](n2cnc3c(NC4CCCC4)ncnc32)O1	92.5% (active)
COc1cc2c(cc1OC)C(c1cccc([N+](=O)[O-])c1)=NCC2	17.9% (active)
